AddAB inh – less growth of phage-infected E. coli with AddAB. E. coli expressing H. pylori AddAB, absorbance growth. inhibition, % at 11.9 µM. hit rate 0.29% among 330,000. AID 435030; in the data active = inhibition above about 12%;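 also: 0% = vehicle wells of infected cells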
Calb FLC – affects C. albicans growth with fluconazole; C. albicans CaCi-2 (fluconazole-resistant clinical isolate) + fluconazole, Alamar Blue growth, 48 h; growth inhibition, % (concentration not given with the values); hit rate 0.57% among 300,000; AID 1979;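 active = growth inhibition above about 58% in most replicates, limit read from the data, passing the limit was not always enough; inconclusive = exactly half the replicates above a set limit; inactive = most replicates below a set limit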;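 also: all wells also contain fluconazole at 8 µg/ml as a sub-toxic cotreatment; 0% = median of DMSO wells and 100% = median of geldanamycin control wells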
E coli growth-1 – inhibitors of Escherichia coli growth. AID 1053175. OD600, 23 h; active compounds read low. hit rate 0.21% among 330,000. OD600 absorbance (concentration not given with the values);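 active = OD600 absorbance below the run mean of sample wells minus 3.6 SD, in any replicate, cut at about 0.56 in these data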
E coli growth-2 – counter-screen for AddAB inhibitors: E. coli growth inhibition | E. coli V3065 growth, OD600 absorbance, 18 h | inhibition, % at 11.9 µM | hit rate 0.27% among 330,000 | AID 449728;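 active = inhibition above the campaign's mean inhibition across all tested compounds plus 3 SD, cut at about 9.9% in these data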;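 also: uninfected addAB+ strain grown without phage in ampicillin broth; 0% = DMSO wells and 100% = ciprofloxacin 0.95 µg/ml wells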
Tat transport – inhibitors of E. coli Tat protein transport | inhibition, % at 10 µM | E. coli MC4100 TorA-mCherry Tat export, fluorescence | AID 488895 | hit rate 0.036% among 340,000;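 active = mean replicate inhibition at least 50% and at least half of replicates individually reaching 50%; inconclusive = only one of the two criteria met; inactive = neither criterion met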;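 also: exported cargo escapes ClpAP degradation while cytoplasmic cargo is degraded and loses fluorescence; 0% = median of neutral control wells and 100% = median of NaSCN control wells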
phage Ecoli inh – E. coli growth loss with phage present; growth absorbance; inhibition, % at 11.9 µM; hit rate 0.26% among 360,000; in the data active = inhibition above about 11%
AddAB conf – confirmation screen: growth loss of phage-infected E. coli expressing H. pylori AddAB | AID 488942 | shares compounds with AddAB inh | E. coli V3065 expressing H. pylori AddAB, T4 phage, OD; T4 phage with gene 2 nonsense mutations | inhibition, % at 11.9 µM | hit rate 64% among 880;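 active = mean inhibition above a set limit taken from the earlier primary screen, cut at about 13% in these data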;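 also: higher means less bacterial growth since AddAB block lets phage replicate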
RecBCD counter – AddAB counter-screen: growth loss of RecBCD+ E. coli infected with mutant T4 phage | AID 488955 | hit rate 73% among 880 | E. coli V66 + mutant T4 phage, OD growth | inhibition, % at 11.9 µM | shares compounds with AddAB inh;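 active = mean inhibition above the mean of solvent-only control wells plus 3 SD, cut at about 4% in these data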;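 also: optical density read after an 18 h incubation at 37 °C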
Bact viability – counter-screen: bacterial growth inhibition; inhibition, % at 11.9 µM; shares compounds with AddAB inh; hit rate 35% among 880; bacterial viability, absorbance (AddAB counterscreen); in the data active = inhibition above about 25%
RecBCD conf – confirmation: growth loss of phage-infected RecBCD+ E. coli (RecBCD inhibitor screen); shares compounds with phage Ecoli inh; E. coli V66 + T4 2- phage, growth OD; inhibition, % at 11.9 µM; hit rate 45% among 890;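 active = mean inhibition over triplicates exceeding the hit threshold derived in the original primary screen, cut at about 11% in these data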
Ecoli viability – bacterial viability inhibition counter-screen for RecBCD. hit rate 29% among 890. AID 651983. shares compounds with phage Ecoli inh. inhibition, % at 11.9 µM. E. coli viability, absorbance (OD) growth; in the data active = inhibition above about 20%;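 also: E. coli strain V66 grown with compound alone and no phage infection; 0% = bacteria with DMSO vehicle only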
AddAB phage OD – growth loss of phage-infected AddAB E. coli, RecBCD counter-screen; AID 651984; shares compounds with phage Ecoli inh; hit rate 45% among 890; inhibition, % at 11.9 µM; E. coli expressing H. pylori AddAB + T4 phage, OD growth; gene 2 mutant T4, recBCD-deleted host;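 active = mean inhibition above the solvent-only control wells' mean plus 3 SD, cut at about 22% in these data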;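 also: higher means less bacterial growth from phage killing when AddAB is blocked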
* hit, by the source's call. Rows were chosen to be rich in hits. Some 0.9% of all compounds tested hit in one or more screens of this group.

How did Cc1c(-n2cc(C(=O)O)c(=O)c3cc(F)c(N4CCCC(O)C4)c(F)c32)c(=O)n(-c2ccccc2)n1C (stereo not drawn) do in these assays?
AddAB inh: 2.4; Calb FLC: 1.0; E coli growth-1: 0.717; E coli growth-2: 0.8; Tat transport: 5.9; phage Ecoli inh: 0.7

Results for CCCC(=O)NC(c1ccc(Cl)cc1Cl)c1ccc2cccnc2c1O (stereo not drawn) ?
AddAB inh: 20.0*; Calb FLC: -2.1; E coli growth-2: 27.4*; Tat transport: -1.4; phage Ecoli inh: 23.6*; AddAB conf: 20.3*; RecBCD counter: 20.3*; Bact viability: 18.7; RecBCD conf: 15.7*; Ecoli viability: 18.7; AddAB phage OD: 25.3*

What do the screens show for `CCCCCCC(=O)N1CCN(c2cc3c(cc2F)c(=O)c(C(=O)O)cn3CC)CC1`?
AddAB inh: 10.4; Calb FLC: -5.0; E coli growth-2: 8.3; Tat transport: -2.0; phage Ecoli inh: 3.4

How did CC(=O)c1cccc(NC(=O)NC2CCCCCCC2)c1 do in these assays?
AddAB inh: 1.9; Calb FLC: 1.5; E coli growth-1: 0.722; E coli growth-2: -0.7; Tat transport: 0.1; phage Ecoli inh: 2.4

Results for CCC1=C2CCC3C(=O)N(CC(=O)OC)C(=O)C3C2[C@@]2(C)C(=NCC(=O)OC)OC(=O)N2C1=O (stereo partly drawn) ?
E coli growth-1: 0.686

Results for O=c1[nH]cnc2c1ncn2[C@H]1CC[C@@H](CO)O1 ?
AddAB inh: 97.0*; E coli growth-2: 98.3*; Tat transport: 8.0; phage Ecoli inh: 100.8*; AddAB conf: 97.8*; RecBCD counter: 96.0*; Bact viability: 98.1*; RecBCD conf: 98.0*; Ecoli viability: 100.5*; AddAB phage OD: 98.6*

How did O=C(Nc1cccnc1)c1ccc([N+](=O)[O-])s1 do in these assays?
AddAB inh: 99.4*; E coli growth-1: 0.07*; E coli growth-2: 69.4*; Tat transport: -3.9; phage Ecoli inh: 16.9*; AddAB conf: 99.9*; RecBCD counter: 18.2*; Bact viability: 47.2*; RecBCD conf: 7.7; Ecoli viability: 10.9; AddAB phage OD: 86.1*

How did O=C(Cc1ccc(F)cc1)NN=Cc1ccc2c(c1)OCO2 do in these assays?
E coli growth-1: 0.75

Results for CCOC(=O)C1CCN(CCC(=O)Nc2ccc(Br)cc2)CC1 ?
AddAB inh: 4.7; Calb FLC: -15.1; E coli growth-1: 0.655; E coli growth-2: 0.9; Tat transport: 4.7; phage Ecoli inh: 2.0

Results for O=S1(=O)CCOCC(CC2CCCCC2)N1Cc1ccccc1 (stereo not drawn) ?
E coli growth-1: 0.697

What do the screens show for `c1ccc(CSc2ccc(-c3ccccn3)nn2)cc1`?
AddAB inh: 6.4; Calb FLC: 0.6; E coli growth-1: 0.675; E coli growth-2: 7.5; Tat transport: -4.7; phage Ecoli inh: 11.5*; RecBCD conf: 5.5; Ecoli viability: 6.5; AddAB phage OD: 12.5

What do the screens show for `C#CCOCCOCCOCCNc1nc(N2CCN(C(=O)C(CC(N)=O)n3cc(C(N)C(C)CC)nn3)CC2)nc(N2CCN(C(=O)C(CC(N)=O)n3cc(C(N)C(C)CC)nn3)CC2)n1` (stereo not drawn)?
E coli growth-1: 0.67

Results for CO[C@H]1/C=C/O[C@@]2(C)Oc3c(C)c(O)c4c(O)c(c(C=NN5CCN(C)CC5)c(O)c4c3C2=O)NC(=O)/C(C)=C\C=C\[C@H](C)[C@H](O)[C@@H](C)[C@@H](O)[C@@H](C)[C@H](OC(C)=O)[C@@H]1C ?
AddAB inh: 51.6*; E coli growth-2: 48.0*; Tat transport: 77.7*; phage Ecoli inh: 78.0*; AddAB conf: 58.7*; RecBCD counter: 57.9*; Bact viability: 62.1*; RecBCD conf: 80.5*; Ecoli viability: 88.6*; AddAB phage OD: 102.0*

How did CCCC(=O)NC(c1ccco1)c1cc(Cl)c2cccnc2c1O (stereo not drawn) do in these assays?
AddAB inh: 16.1*; Calb FLC: 1.6; E coli growth-1: 0.734; E coli growth-2: 14.2*; Tat transport: -1.6; phage Ecoli inh: 21.2*; AddAB conf: 21.8*; RecBCD counter: 20.9*; Bact viability: 16.5; RecBCD conf: 10.9*; Ecoli viability: 15.5; AddAB phage OD: 23.6*

How did O=C(O)C1C(O)CCC2CN3CCc4c([nH]c5ccccc45)C3CC21 (stereo not drawn) do in these assays?
E coli growth-1: 0.69

What do the screens show for `COc1c(N2CCN(C(=S)NC3CC4CCC3C4)C(C)C2)c(F)cc2c(=O)c(C(=O)O)cn(C3CC3)c12` (stereo not drawn)?
AddAB inh: 98.6*; Calb FLC: -13.5; E coli growth-1: 0.092*; E coli growth-2: 99.2*; Tat transport: 63.8*; phage Ecoli inh: 98.8*; AddAB conf: 101.7*; RecBCD counter: 101.0*; Bact viability: 100.6*; RecBCD conf: 101.5*; Ecoli viability: 103.3*; AddAB phage OD: 102.9*

How did CCCC(=O)NC(c1cccs1)c1cc(Cl)c2cccnc2c1O (stereo not drawn) do in these assays?
AddAB inh: 26.8*; Calb FLC: 86.1*; E coli growth-1: 0.701; E coli growth-2: 28.6*; Tat transport: 2.3; phage Ecoli inh: 21.0*; AddAB conf: 22.5*; RecBCD counter: 20.4*; Bact viability: 19.6; RecBCD conf: 11.2*; Ecoli viability: 14.2; AddAB phage OD: 19.3

How did CCn1cc(C(=O)NCCC(C)C)c(=O)c2cc(F)c(N3CCN(C)CC3)cc21 do in these assays?
AddAB inh: 99.8*; Calb FLC: -11.7; E coli growth-1: 0.066*; E coli growth-2: 98.7*; Tat transport: 8.9; phage Ecoli inh: 40.2*; AddAB conf: 99.4*; RecBCD counter: 58.5*; Bact viability: 99.5*; RecBCD conf: 19.0*; Ecoli viability: 35.7*; AddAB phage OD: 93.2*

What do the screens show for `O=[N+]([O-])c1cccc(C=NN2CCN(Cc3ccc(Cl)cc3)CC2)c1`?
E coli growth-1: 0.647

How did COC(=O)NN=Cc1cc(Cl)cc(Cl)c1OCc1ccccc1 do in these assays?
E coli growth-1: 0.698

How did Cc1c(Cl)c([N+](=O)[O-])nn1Cc1ccc(C(=O)NN=Cc2ccccn2)o1 do in these assays?
E coli growth-1: 0.698

What do the screens show for `CCCCC(=O)NC(c1ccccc1OC)c1ccc2cccnc2c1O` (stereo not drawn)?
AddAB inh: 32.2*; Calb FLC: 95.6*; E coli growth-1: 0.62; E coli growth-2: 33.0*; Tat transport: 23.4; phage Ecoli inh: 34.0*; AddAB conf: 30.3*; RecBCD counter: 27.8*; Bact viability: 26.7*; RecBCD conf: 20.9*; Ecoli viability: 24.6*; AddAB phage OD: 31.7*

What do the screens show for `C(=N\Nc1nc2ccccc2s1)/c1ccccn1`?
AddAB inh: 15.5*; Calb FLC: -2.7; E coli growth-2: 15.6*; phage Ecoli inh: 20.9*; AddAB conf: 19.4*; RecBCD counter: 14.1*; Bact viability: 13.0; RecBCD conf: 10.7; Ecoli viability: 12.0; AddAB phage OD: 20.7

How did Cc1cc(C)c2c(N=NN3CCOCC3)[nH]nc2n1 do in these assays?
AddAB inh: 76.9*; Calb FLC: 0.6; E coli growth-1: 0.674; E coli growth-2: 17.0*; Tat transport: -5.4; phage Ecoli inh: 11.6*; AddAB conf: 70.7*; RecBCD counter: 4.2*; Bact viability: 33.5*; RecBCD conf: 5.7; Ecoli viability: 6.1; AddAB phage OD: 32.2*

How did CCc1ccccc1NC(=S)NN do in these assays?
AddAB inh: 1.4; Calb FLC: 0.6; E coli growth-2: -0.3; phage Ecoli inh: -0.6

How did FC(F)(F)c1cccc(NC(=S)NCc2ccc(Cl)cc2)c1 do in these assays?
AddAB inh: 7.5; Calb FLC: -27.0; E coli growth-1: 0.656; E coli growth-2: 7.4; Tat transport: -1.0; phage Ecoli inh: 13.3*; RecBCD conf: 6.5; Ecoli viability: 7.1; AddAB phage OD: 9.5

From PubChem BioAssay
